# High-throughput results: PubChem BioAssay, National Center for Advancing Translational Sciences (NCATS)
# Sampled rows, rich in hits. Any-hit rate of the full collection: about 3.1%.
# Tau fluor cs: counter-screen for tau fibril formation inhibitors. Potency, µM (titrated, usually from 57.7 µM), for inactives: at the highest dose activity change, negative = decrease. AID 1463. 0.93% of 280,000 active. tau K18 P301L Alexa594 fluorescence, heparin fibrillization; note: nearly all actives have a fitted effect of over 55% in size
#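 Human tau K18 P301L (15 uM unlabeled, 0.24 uM Alexa 594-labeled) in 100 mM sodium acetate pH 7 with 20 uM heparin, 6 hr at 37 C. ThT 30 uM added, 1 hr ambient; Alexa 594 FP and total fluorescence read at 555/632 nm.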
# Tau fibril FP: blocks human tau fibril formation measured by polarization. AID 1468. K18 P301L tau heparin fibrillization, Alexa594 FP, 6 h. P10636. Potency, µM (titrated, usually from 57.7 µM), for inactives: top-dose activity, negative = inhibition, usual class: inhibitors. 0.39% of 280,000 active; note: nearly all actives have a fitted effect of over 55% in size
#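 Steps: dispense K18 P301L tau (15 uM plus 0.24 uM Alexa 594 tracer, final) in pH 7 sodium acetate; add compound; add heparin (20 uM final); incubate 6 hr, 37 C; add ThT (30 uM final); after 1 hr ambient, read FP.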
# Tau ThT inhib: blocks human tau fibril formation measured by thioflavin T | P10636 | recombinant tau K18 P301L (four-repeat tau fragment), heparin-induced fibrillization, ThT fluorescence | Potency, µM (highest dose often 57.4 µM), without a hit: top-dose activity, negative = inhibition, actives largely listed as inhibitors | 2.1% of 270,000 active; note: nearly all actives have a fitted effect of over 55% in size
#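 Tau K18 P301L fragment (15 uM unlabeled plus 0.24 uM Alexa 594-labeled) in 100 mM sodium acetate pH 7 with compound, fibrillization induced by 20 uM heparin for 6 hr at 37 C. Thioflavin T (30 uM) added, fluorescence read after 1 hr (ex 450, em 510 nm).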
# TexasRed fluor: Texas Red fluorescence interference in TRb-SRC2 counter-screen | TRb/SRC2 Texas Red total fluorescence interference | 0.29% of 280,000 active | Potency, µM (series often up to 106 µM), for the others: at the highest dose fluorescence change, negative = quenching; active = well fitted curve in either direction with a large enough effect; inconclusive = small, poorly fitted or top-dose-only effect
#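 Human TRb ligand-binding domain at 0.6 uM with 20 nM Texas Red SRC2 peptide in Tris buffer containing 1 uM T3 and 5% DMSO, incubated with compound 5 h at ambient temperature. Total fluorescence (555/632 nm) calculated as parallel + 2 × perpendicular.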
# TRb SRC2 PPI: inhibitors of human thyroid hormone receptor beta-SRC2 interaction; P10828; TRbeta-SRC2 peptide binding, fluorescence polarization; receptor liganded with 1 µM T3; Potency, µM (top dose mostly 106 µM), for the others: at the top dose activity change, negative = inhibition, hits mostly inhibitors; 0.065% of 280,000 active; AID 1469;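 note: plate controls were bound peptide for no effect and peptide without receptor for full effect; nearly all actives have a fitted effect of over 50% in size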
# Target sequence (P10828 whole entry, looked up): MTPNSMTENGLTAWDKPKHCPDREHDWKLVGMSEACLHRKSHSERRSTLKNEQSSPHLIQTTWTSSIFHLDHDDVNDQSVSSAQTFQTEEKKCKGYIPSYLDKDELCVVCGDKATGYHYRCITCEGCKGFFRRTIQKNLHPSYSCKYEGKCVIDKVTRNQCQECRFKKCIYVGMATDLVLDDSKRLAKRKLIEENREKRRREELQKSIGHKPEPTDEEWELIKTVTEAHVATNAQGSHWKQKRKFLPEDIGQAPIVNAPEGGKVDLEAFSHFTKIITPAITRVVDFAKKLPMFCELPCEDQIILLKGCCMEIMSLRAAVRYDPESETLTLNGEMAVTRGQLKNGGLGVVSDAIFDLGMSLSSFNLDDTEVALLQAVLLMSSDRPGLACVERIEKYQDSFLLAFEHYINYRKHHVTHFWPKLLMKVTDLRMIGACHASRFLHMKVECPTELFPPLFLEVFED
#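 Quantitative HTS by FP: 0.6 uM TRb LBD, 20 nM labeled SRC2 20-mer, 1 uM T3, 5% DMSO; 5 hr ambient incubation; % activity per concentration and potencies from concentration series.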
# The depositor's hits bear a star; ? = inconclusive; · = not tested or not shown; [ ] = dose if it differs, or a comment. Unless noted, calls come from the whole dose curve; as a rule, active = well fitted curve in the direction sought with a large enough effect; inconclusive = small, poorly fitted or top-dose-only effect, or another doubt; inactive = no such curve, though single readings can be large; an effect the other way counts as inactive or inconclusive. Unless noted, % is set by controls: 0 for no effect and ±100 for the full control effect; potency is the fitted concentration of half-maximal effect.
SMILES,Tau fluor cs,Tau fibril FP,Tau ThT inhib,TexasRed fluor,TRb SRC2 PPI
COc1ccc(NC(=O)c2ccc3c(c2)N(Cc2cccc(Cl)c2)C(=O)c2ccccc2S3(=O)=O)cc1Cl,-17.4%,15.8µM*,12.2%,-1.0%,0.0%
CCCc1ccc(OCC(=O)Nc2sc3c(c2C(=O)OCC)CCC(C(C)(C)C)C3)cc1 (configuration not stated),-1.0%,2.4%,-9.1%,10µM*[quencher],?
CCOc1cc(/C=C2\CCC/C(=C\c3cc(Cl)c(O)c(OCC)c3)C2=O)cc(Cl)c1O,?,?,8.91µM*,-1.9%,-8.2%
C=C1SC(Nc2c(C)cc(C)cc2C)=NC12CCCCC2,-12.4%,-3.8%,-16.4%,-6.1%,1.7%
CCn1c2ccccc2c2cc(NC(=O)COC(=O)c3ccccc3O)ccc21,-28.1%,1.2%,-3.6%,1.8%,-1.3%
Cc1ccc(C)c(-c2csc(-c3c(N)c(C(=O)c4ccc5c(c4)OCO5)n4ccccc34)n2)c1,?,1.7%,-14.2%,-3.1%,-6.6%
CCn1c(C(=O)N2CCC(C(=O)NCCCSC3CCCCC3)CC2)cc2sccc21,-21.8%,-2.1%,?,-0.6%,12.5%
COC(=O)c1sc(C(=O)OC)c(C(=O)OC)c1C(=O)OC,2.4%,-4.3%,-5.2%,-4.1%,8.8%
COc1ccc(NC(=O)c2ccc(NCCCN3CCOCC3)c([N+](=O)[O-])c2)cc1,-21.1%,13.0%,15.8µM*,-7.7%,-17.8%
CCCCCCCCCCCC(=O)c1c(O)cccc1O,12.6µM*[quencher],?,?,-0.5%,-0.7%
Oc1c(N=Nc2ccccn2)ccc2ccccc12,?,?,4.47µM*,-10.0%,-2.4%
Nc1c(C(=O)Nc2ccccc2)sc2ncc([N+](=O)[O-])cc12,-12.2%,4.6%,?,-0.9%,4.4%
COCCCNC(=O)Cn1c(=O)nc(-c2ccccc2)c2ccccc21,5.1%,2.8%,1.1%,-0.3%,-4.9%
CCOC(=O)C1=C(Cc2ccc(Cl)cc2)C(=O)c2ccccc2C1=O,?,?,14.1µM*,-3.8%,4.0%
Nc1ccc(Nc2ccccc2N)cc1,14.1µM*[quencher],?,15.8µM*,-3.4%,5.7%
Cc1ccccc1N=Nc1ccc(N=Nc2c(O)ccc3ccccc23)c(C)c1,·,·,·,-0.2%,-0.9%
COc1cc(N/N=C(\C)c2ccc(O)c(C)c2)nc(-c2ccccc2)n1,8.91µM*[quencher],?,?,-0.6%,3.0%
O=C(Nc1ccc([N+](=O)[O-])cc1)Nc1ccc(OC(F)F)c(Cl)c1,?,10µM*,?,-1.2%,-2.8%
COc1ccc(CNC(=O)CSc2nc(-c3ccc(OC)c(OC)c3)cc(C(F)(F)F)n2)cc1,-15.1%,5.0%,-7.9%,?,-7.1%
Cc1ccccc1C1CC(=O)Oc2ccc(C(C)(C)C)cc21 (configuration not stated),-18.6%[81.3 µM],-4.9%[81.3 µM],-9.9%[81.4 µM],-0.2%,6.4%
CCC(Sc1nc2nccnc2c(=O)n1Cc1ccccc1Cl)C(=O)NC1CCCCC1 (configuration not stated),-19.4%,?,2.5%,4.2%,-0.9%
NC(=O)c1ccc[n+]([C@@H]2OC(COP(=O)([O-])OP(=O)(O)OCC3OC(n4cnc5c(N)ncnc54)C(OP(=O)(O)O)C3O)C(O)C2O)c1 (some centres not stated),-14.3%,-12.6%,?,0.5%,-5.0%
O=C1C(Cl)=C(N2CCC(C(=O)O)CC2)C(=O)c2ccccc21,10µM*[quencher],11.2µM*,4.47µM*,-24.2%,?
COc1cc(CNC(=O)c2ccc3c(c2)N(C)C(=O)C2CCCCN32)cc(OC)c1OC (configuration not stated),-13.3%,6.9%,-4.9%,-2.3%,-2.7%
CCOC(=O)Cc1nnc(NC(=O)CSc2nnc3c4ccccc4n(C)c3n2)s1,-13.3%,-4.3%,?,-3.1%,2.3%
CC1(c2ccccc2)CC(C)(C)N(C(=O)c2ccccc2Cl)c2ccccc21 (configuration not stated),-7.7%,-8.7%,-7.5%,-3.5%,10.8%
CCc1nn2c(=O)cc(COC(=O)c3cccc(NC(=O)COc4ccccc4)c3)nc2s1,4.9%,10.3%,?,-0.3%,1.1%
CS(=O)(=O)c1ccc(C(=O)NCCN2C(=O)S/C(=C\c3cccnc3)C2=O)cc1[N+](=O)[O-],?,?,15.8µM*,-6.6%,1.2%
